The assay has as its system Caenorhabditis elegans L1 (N2). Description: survival and reproduction score of C. elegans L1 (0: 0-10 living worms, 1: 11-20, 2: 21-50, 3: >50, 4: overgrown) (score 0-4); higher = more worms, less nematicidal, active = 1 or less; extreme values may be limits of the assay. To be noted: 60 µM; 6 days; temperature: 20 °C. The essentials:
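Each 96-well well received about 20 synchronized N2 L1 worms of C. elegans, E. coli HB101 and liquid NGM, plus compound pinned to 60 µM final (0.6% v/v DMSO). Sealed plates were incubated with shaking at 200 rpm, 20 °C, for 6 days. Survival and reproduction were rated under a dissection microscope as an ordinal score of living worms per well, averaged across biological replicates. The scale spanned 0 (0–10 worms) to 4 (overgrown, starved), and there were two replicates.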
In the case of `CCOC(=O)c1sc(NC(=O)CSc2nnc(-c3ccc(Cl)cc3)o2)c(C(=O)OCC)c1C`, the “survival and reproduction score” value is 4 (inactive).
For `Brc1ccc(-c2noc(-c3cccs3)n2)cc1`, the “survival and reproduction score” value was 0 (active).
For the molecule `Cc1cc(OCc2nc(-c3ccccn3)no2)ccc1Br`, the “survival and reproduction score” value is 4 (inactive).
As for `Cc1ccccc1-c1noc(-c2ccccc2C(=O)NCc2ccccc2)n1`, the “survival and reproduction score” value was 4 (inactive).
For the molecule `CC(C)(C)NC(=O)CSc1nnc(-c2ccc(C(C)(C)C)cc2)o1`, the “survival and reproduction score” value is 4 (inactive).
With `CCc1cccc(CC)c1NC(=O)CSc1nnc(-c2ccccc2OC)o1`, the “survival and reproduction score” value was 4 (inactive).
Turning to `O=C(CSc1nnc(-c2ccccc2)o1)OCc1ccccc1`, the “survival and reproduction score” value is 4 (inactive).
As for `Clc1cc(Br)ccc1OCc1nc(-c2ccccc2)no1`, the figure is 4 (inactive); as for `C=C(C)COc1ccc(-c2nc(-c3cccnc3)no2)cc1`, 3 (inactive); as for `Cc1ccc(CSc2nnc(-c3ccncc3)o2)cc1`, 4 (inactive).
In the case of `CCOc1ccccc1-c1nnc(SCC(=O)Nc2ccccc2)o1`, the “survival and reproduction score” value was 4 (inactive).
Regarding `Cc1ccccc1OCc1nc(-c2ccc3c(c2)OCO3)no1`, the “survival and reproduction score” value was 4 (inactive).
With `CC(C)(C)c1ccc(OCc2nc(-c3ccncc3)no2)c(Br)c1`, the “survival and reproduction score” value is 4 (inactive).
For `CC(C)C(=O)Nc1ccccc1-c1nc(-c2cccnc2)no1` the value was 0 (active); for `O=C(CSc1nnc(-c2ccc(Cl)cc2)o1)NC1CC2CCC1C2` (stereo not drawn), 4 (inactive); for `Cn1c(SCc2nc(-c3ccc(Br)cc3)no2)nnc1-c1ccco1`, 4 (inactive).
For `Cc1cc(Cl)ccc1OCc1nc(-c2ccc(F)cc2)no1`, the “survival and reproduction score” value is 4 (inactive).
In the case of `CCOc1ccccc1-c1nc(-c2ccc(NC(=O)Cc3ccccc3OC)cc2)no1`, the “survival and reproduction score” value is 4 (inactive).
Turning to `Cc1cccc(-c2noc(C3CCCCC3)n2)c1`, the “survival and reproduction score” value was 3.5 (inactive).
As to `O=C(Nc1cccc(-c2noc(COc3ccccc3)n2)c1)c1cccs1`, the “survival and reproduction score” value is 4 (inactive).
On to `O=C(CSc1nnc(-c2ccc(Br)cc2)o1)NC1CCCC1`, for which the “survival and reproduction score” value was 4 (inactive).
Regarding `COc1nc(C)ccc1-c1noc(-c2ccc(C)cc2)n1`, the “survival and reproduction score” value was 4 (inactive).
In the case of `COc1ccc(-c2nnc(SCC(=O)OCc3ccccc3)o2)cc1`, the “survival and reproduction score” value is 4 (inactive).
On to `CC(Sc1nnc(-c2ccccc2)o1)C(=O)Nc1nccs1` (stereo not drawn), for which the “survival and reproduction score” value is 4 (inactive).
On to `Fc1ccc(CSc2nnc(-c3ccccn3)o2)cc1`, for which the “survival and reproduction score” value is 4 (inactive).
On to `O=C(CSc1nnc(-c2ccncc2)o1)Nc1ccccc1Cl`, for which the “survival and reproduction score” value was 4 (inactive).
Regarding `Cc1ccccc1-c1noc(-c2ccccc2OCC(N)=O)n1`, the “survival and reproduction score” value was 4 (inactive).
For `CC(Oc1ccccc1)c1nc(-c2cccnc2)no1` (stereo not drawn), the “survival and reproduction score” value is 4 (inactive).
`CCCOc1ccc(-c2nc(-c3cccnc3)no2)cc1`: the “survival and reproduction score” value was 0 (active).
Consider `CCOC(=O)c1c(NC(=O)CSc2nnc(-c3ccc(Cl)cc3)o2)sc(C(C)=O)c1C`, for which the “survival and reproduction score” value is 4 (inactive).
As for `Cc1csc(NC(=O)CSc2nnc(-c3ccccc3Cl)o2)n1`, the figure is 4 (inactive); as for `COc1ccc(CCC(=O)Nc2ccc(-c3noc(COc4ccccc4C)n3)cc2)cc1`, 4 (inactive).
As to `O=S(=O)(CCC(F)=C(F)F)c1ncc(Cl)s1` [fluensulfone], the “survival and reproduction score” value was 4 (inactive).
For `COc1ccc(-c2nnc(SCC(=O)Nc3ccc(Cl)cc3Cl)o2)cc1` the value was 2 (inactive); for `COc1ccc(-c2nnc(SCc3cccc(C#N)c3)o2)cc1`, 4 (inactive).
`CC(C)CCC(=O)Nc1ccccc1-c1nc(-c2ccncc2)no1`: the “survival and reproduction score” value is 4 (inactive).
With `Cc1cc(Cl)ccc1OCc1nc(-c2ccccc2)no1`, the “survival and reproduction score” value was 4 (inactive).
`COc1ccc(-c2nnc(SCC(=O)c3ccc4ccccc4c3)o2)cc1`: the “survival and reproduction score” value is 4 (inactive).
